The results in this text go back to the supplement of paper PMC11417369.

± gives the standard deviation of the averaged measurements. Whole data set: some 25,000 sequences, median “ln(normalized median fluorescence intensity)” near 8.6, cut for the highest 2% near 10. Only a selection was taken, and the highest values are over-represented in it overall.

For this experiment, the system named is PfAP2-EXP AP2 domain (GST-tagged). Nature of the experiment: gcPBM binding intensity (ln(normalized median fluorescence intensity)); higher = stronger DNA binding. A digest of the protocol: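 An Agilent 4 × 180k array carrying primer-extended double-stranded 36-bp intergenic genomic probes and negative controls received GST-tagged P. falciparum DNA-binding domains expressed in E. coli, about 25 μg on average, for 1 h. The binding buffer contained 1× PBS, 1% milk, 0.2 mg/ml BSA, 0.5% salmon testes DNA and 0.03% Triton X-100. Binding intensity is the top Masliner-normalised natural-log median intensity across replicate spots of either probe orientation, read after Alexa488 anti-GST antibody staining and a 488 nm scan.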
“TTTTTTTTTTACTTCACACATATACATTTATATTTA [CACACA_site4385]”: the “gcPBM binding intensity (ln)” value was determined as 8.7 ± 0.44.
With “ACACATAAATGAATAAATAAATAAATATAAATATAA [CACACA_negctrl_site1784]” the figure was 8.36 ± 0.29.
With “ACCGGTGGAACGTTTTGTACATATATAATAATATAT [XGTACX_site2143]” the figure was 8.62 ± 0.5; with “TGCATATACTCAAGCACACATATATATATATATATA [CACACA_site4733]”, 10.2 ± 0.33.
With “GTTTTTTTTATATATTGTACAAATAATATATTATAT [XGTACX_site29]” the figure was 9.02 ± 0.37; with “ATTTATATATATATAGGTACACATATTTATATATAA [XGTACX_site8487]”, 8.23 ± 0.2.
As to “TATATATATATAGATGCATGCAATTACATATAACAA [TGCATGCA_site118]”, the “gcPBM binding intensity (ln)” value worked out at 10.2 ± 0.23.
With “TATGTATATATATATATATATATATATATATATATA [TGCATGCA_negctrl_site491]” the figure was 10.1 ± 0.66.
With “ATAACATTCAAAAAATGTACAAACATATGAATAAAT [XGTACX_site7013]” the figure was 8.62 ± 0.47; with “TTTGCAACATATAAAAGTACAAATAATATATTTATT [XGTACX_site890]”, 8.41 ± 0.43; with “AAAAAAAAATTAAAAACACACATATATATATATATA [CACACA_site1580]”, 10.2 ± 0.39.
With “CCTTTTTTGTTTTATGCACACCATATAACCAAGGCT [CACACA_site7893]” the figure was 8.98 ± 0.18.
For the sequence “AATATATAAATATTGTGTACTTATTTTTTTATATGT [XGTACX_site4377]”, the “gcPBM binding intensity (ln)” value is 8.49 ± 0.18.
With “CATAAAATATAAAACACACACACATATATATATATA [CACACA_site223]” the figure was 10.2 ± 0.44; with “TATTTAATTACATGAACACACATTATGTATTTTTAA [CACACA_site2962]”, 8.3 ± 0.3.
With “GTATATATTTTTATTTAATAATTTGTTTATTTATTC [CACACA_negctrl_site647]” the figure was 8.56 ± 0.22; with “TATTTTTAAATATAAAGTACTTATATTAACTACGAA [XGTACX_site1524]”, 8.27 ± 0.29.
To “CTCATCCTTACATACACACACATATATTTATTTATA [CACACA_site6202]” belongs 8.99 ± 0.39; to “AAGGTTTTGGGTTTTAATTAATTTAATATGATTATA [XGTACX_negctrl_site147]”, 8.46 ± 0.59.
For “AATATAAAAAGGCACACACACAAAAAAAAAAAAAAA [CACACA_site896]”, the “gcPBM binding intensity (ln)” value was 8.26 ± 0.49.
Take “AATAATAATAGTAATATGTACATATATATATATATA [TGCATGCA_negctrl_site542]”: the “gcPBM binding intensity (ln)” value was determined as 10.1 ± 0.33.
With “TAAATATATATTATATGTACTTATATATATATATAT [XGTACX_site4448]” the figure was 9.85 ± 0.3; with “ATATATATATATATATGTACATATGTTTGTTTCCGC [XGTACX_site5167]”, 10.3 ± 0.21; with “AATACGAAGGATAAGAGTACTAATTAAATAAATGAA [XGTACX_site523]”, 8.96 ± 0.28.
To “AGGCACTTATAATAATGTACATAAATAAAAAGAAAA [XGTACX_site6037]” belongs 8.81 ± 0.35; to “GATATTCATTATATATGTACATATATGTAATATATA [XGTACX_site2210]”, 8.55 ± 0.24.
With “TAATTGATTCTTCACCGTACTCACACATATATATAT [XGTACX_site6530]” the figure was 9.61 ± 0.14.
With “AAAAAAAAAGATCACACACACATAAATATAAACAAA [CACACA_site5285]”, the “gcPBM binding intensity (ln)” value is 8.48 ± 0.26.
To “CACAAAAATGTAATCACACATATATATATATATATA [CACACA_site5818]” belongs 10.1 ± 0.38; to “ATATAAATATAGTGTGCACACACATAATATATATAT [CACACA_site8713]”, 9.38 ± 0.057; to “ATTTTTTTCTTTTCTTTTTTCTTTTTTTTTTTTGGT [CACACA_negctrl_site1146]”, 8.35 ± 0.61.
With “TATATACTTTATAAATGTACATATAATGTATTATTT [XGTACX_site7313]” the figure was 8.34 ± 0.42; with “ATTATTCGTTTTAAATGTACTCATATAAACGATAAA [XGTACX_site7866]”, 8.52 ± 0.3; with “TATGTATCAAATAAATGTACATATATATATATATAT [XGTACX_site2189]”, 10.1 ± 0.49.
With “ATTAAAATATAAGTCACACATATATATATATATATA [CACACA_site6145]” the figure was 10.2 ± 0.33; with “TCTTACGGATTCATTGTGCACATATATATATATATA [GTGCAC_site9896]”, 10.2 ± 0.45.
Consider “AATAAAAAATATAACACAAATATGTATATATATATA [TGCATGCA_negctrl_site245]”, for which the “gcPBM binding intensity (ln)” value worked out at 9.81 ± 0.34.
For the sequence “AAAAAAATTAAACACACACACACATATATATATATA [CACACA_site4718]”, the “gcPBM binding intensity (ln)” value was determined as 10.1 ± 0.25.
With “TATTGCCCTGGACACACACACATATATATATATATA [CACACA_site5389]” the figure was 10.2 ± 0.51; with “AAAATAAATATAAAATGTACTTATATATATATATAT [XGTACX_site7803]”, 9.97 ± 0.47.
With “AATAAATTAATTTTGGGTACATATATATATATATAT [XGTACX_site3807]” the figure was 10.2 ± 0.23; with “ATATATATATGTTTGTGTACTTATGATATCATATAA [XGTACX_site3276]”, 9.66 ± 0.099.
With “TACAGATAAAAGTACACACACACACCGATATATATA [CACACA_site4675]” the figure was 8.86 ± 0.38; with “AAAAAATATATATGCACACACAAAAAAACAAATTAA [CACACA_site1278]”, 8.78 ± 0.38.
As to “CACAGACACGGACACACACACACAAAAAAAAAAAGA [CACACA_site4436]”, the “gcPBM binding intensity (ln)” value worked out at 8.44 ± 0.57.
For “ATAAATAAATAAAAGCGTACATATATATAAAATATA [XGTACX_site8107]”, the “gcPBM binding intensity (ln)” value was 8.63 ± 0.27.
For the sequence “TATTATAATAAAATATGTACACACATACACACATAT [XGTACX_site2360]”, the “gcPBM binding intensity (ln)” value is 8.8 ± 0.33.
Consider “CAAGAATAAAAATACAAGCACACATGTATGAAATAT [CACACA_site3214]”, for which the “gcPBM binding intensity (ln)” value came to 8.91 ± 0.42.
To “AAAAAAAAAAAAAAAACACACATATATGTATATATA [CACACA_site3276]” belongs 8.28 ± 0.5; to “TTTTTATAACATAAAAGTACATATTTTTAATTTAAT [XGTACX_site4394]”, 8.05 ± 0.4.
To “AAAATTTATATAAGCACACAAATATATATTTATATC [CACACA_site3291]” belongs 8.55 ± 0.47.
On to “ATATATATTATAATCTGTACATAAATATATAATAAA [XGTACX_site5425]”, for which the “gcPBM binding intensity (ln)” value is 8.39 ± 0.33.
To TATATACATTTTTATGTGCACATTTTATTTTTAAAT belongs 9.15 ± 0.31; to ATATATATATATATAGTGCAAATATCTTCTTTATAA, 10.3 ± 0.3.
With ATAATATCTTTATGTGTGCACATATATATATATATA the figure was 10.1 ± 0.38.
